Assay outcomes deposited in PubChem BioAssay by National Center for Advancing Translational Sciences (NCATS).
Sampled rows, rich in hits. Any-hit rate of the full collection: about 3.1%.
ASM inhibitor: inhibitors of human secretory acid sphingomyelinase. AID 504937. placental ASM, HMU-PC fluorogenic substrate, 60 min. 340,000 compounds, 0.006% hits. Potency, µM (top dose mostly 57.5 µM), without a hit: at the top dose activity change, negative = inhibition, actives largely listed as inhibitors
Target sequence (P17405 47-631 limits assumed): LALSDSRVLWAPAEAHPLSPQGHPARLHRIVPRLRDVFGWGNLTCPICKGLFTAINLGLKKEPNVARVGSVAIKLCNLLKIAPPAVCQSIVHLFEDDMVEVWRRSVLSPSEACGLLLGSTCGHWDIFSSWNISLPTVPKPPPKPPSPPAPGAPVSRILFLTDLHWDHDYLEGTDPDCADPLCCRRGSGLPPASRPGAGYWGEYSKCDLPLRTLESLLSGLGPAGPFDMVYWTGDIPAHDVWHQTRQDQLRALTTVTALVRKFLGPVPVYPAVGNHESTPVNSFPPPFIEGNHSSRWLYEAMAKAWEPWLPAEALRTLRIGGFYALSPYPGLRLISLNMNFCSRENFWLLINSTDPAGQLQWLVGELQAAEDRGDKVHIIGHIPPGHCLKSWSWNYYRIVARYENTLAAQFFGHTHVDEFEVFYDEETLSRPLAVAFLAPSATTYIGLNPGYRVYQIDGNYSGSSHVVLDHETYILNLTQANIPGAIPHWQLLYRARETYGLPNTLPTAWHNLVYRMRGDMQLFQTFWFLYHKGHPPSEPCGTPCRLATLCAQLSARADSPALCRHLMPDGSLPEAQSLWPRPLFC
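Fluorogenic HMU-PC substrate (9 uM final) is turned over by placental ASM in 60 min at 37 C after a 10 min compound preincubation. Reaction ended by alkaline stop (pH 10), with fluorescence read at 386/447 nm.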
PLK1 PBD block: blocks phosphopeptide binding to human PLK1 polo-box domain; Plk1 PBD binding of FITC phosphopeptide, fluorescence polarization; Potency, µM, inactives show max response, negative = inhibition, hits mostly inhibitors; 360,000 compounds, 2.8% hits; AID 720504; note: series mostly up to about 57 µM; % is set by controls: 0 for no effect and ±100 for the full control effect; nearly all actives have a fitted effect of over 65% in size
Tb PFK block: blocks T. brucei phosphofructokinase. O15648. T. brucei PFK, ADP-Glo luminescence. Potency, µM (top dose mostly 57.5 µM), for inactives: at the top dose activity, negative = inhibition, actives largely listed as inhibitors. 330,000 compounds, 0.17% hits. AID 485367;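 note: 0% = uninhibited 1x PFK enzyme wells and -100% = no-enzyme wells; nearly all actives have a fitted effect of over 60% in size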
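PFK 1.25 nM, F6P 0.5 mM, ATP 0.1 mM, 0.1 M TEA pH 8.0, 5 mM MgCl2, 0.01% Tween20, 0.1% BSA; 45 min RT. ADP-Glo readout. qHTS titration up to 57 uM; curves fitted, compounds curve-classed.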
TDP1 block: blocks human tyrosyl-DNA phosphodiesterase 1; 350,000 compounds, 0.28% hits; AID 485290; recombinant TDP1, AlphaScreen DNA substrate cleavage; Q9NUW8; Potency, µM (doses to about 130 µM), inactives show at the top dose activity change, negative = inhibition, hits mostly inhibitors; note: % is set by controls: 0 for no effect and ±100 for the full control effect; nearly all actives have a fitted effect of over 40% in size
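Recombinant human Tdp1 (E. coli-expressed, 1 nM final) preincubated with compounds 15 min at room temperature, then 5'-biotin/3'-phosphotyrosine-FITC DNA substrate (15 nM final) added for 5 min. AlphaScreen beads (10 ug/ml final) added 10 min; cleavage lowers signal.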
VDR inhibitor: blocks the human vitamin D receptor. P11473. 400,000 compounds, 0.93% hits. Potency, µM, for inactives: max response, negative = inhibition, hits mostly inhibitors. AID 504847. VDR-SRC2-3 peptide fluorescence polarization, 2 h; note: % is set by controls: 0 for no effect and ±100 for the full control effect
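After 23 nl compound addition and a short centrifugation, plates sat for 2 hours at ambient temperature; polarization of fluorescence then indicated loss of VDR binding to peptide SRC2-3.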
Pin1 inhibitor: inhibitors of human Pin1; Q13526; AID 504891; 390,000 compounds, 0.009% hits; Potency, µM (doses to about 115 µM), inactives show at the highest dose activity, negative = inhibition, hits mostly inhibitors; Pin1 FP peptide displacement, HiFluor488, 10 min; active = well fitted inhibition curve with a large enough effect in the polarisation, with a control signal flat, not every such curve was filed as active; inconclusive = small, poorly fitted or top-dose-only effect, or effect the other way, or a change in a side signal; inactive = no such curve, though single readings can be large or run the other way; the % refers to the polarisation; note: % is set by controls: 0 for no effect and ±100 for the full control effect
Target sequence (Q13526 whole entry, looked up): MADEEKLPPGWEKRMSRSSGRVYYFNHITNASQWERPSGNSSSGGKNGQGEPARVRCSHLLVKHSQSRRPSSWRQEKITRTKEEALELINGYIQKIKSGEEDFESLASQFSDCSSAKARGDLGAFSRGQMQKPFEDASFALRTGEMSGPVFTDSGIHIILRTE
Starred values were filed as active, the others as inactive; [ ] = remark or other dose. Unless noted, calls come from the whole dose curve; as a rule, active = well fitted curve in the direction sought with a large enough effect; inconclusive = small, poorly fitted or top-dose-only effect, or another doubt; inactive = no such curve, though single readings can be large; an effect the other way counts as inactive or inconclusive. Potency is the fitted concentration of half-maximal effect.

Cc1ccccc1Oc1cc(-n2ncc(Cl)c(Cl)c2=O)ncn1 was read as ASM inhibitor -1.6%, PLK1 PBD block 5.32µM*, Tb PFK block 0.4%, TDP1 block 5.6%, VDR inhibitor inconclusive and Pin1 inhibitor 2.8%.
`CCNC(=S)N1CCN=C1Nc1nc(C)cc(C)n1` gave ASM inhibitor -2.8%, PLK1 PBD block 2.6%, Tb PFK block 1.5%, TDP1 block -2.7%, VDR inhibitor 1.2% and Pin1 inhibitor 2.9%.
For COc1cc(C2/C(=C(\O)c3ccc4c(c3)CC(C)O4)C(=O)C(=O)N2CC2CCCO2)cc(OC)c1OC (stereo unspecified) the results were ASM inhibitor -1.8%, PLK1 PBD block -3.0%, Tb PFK block 0.5%, TDP1 block 4.4%, VDR inhibitor -6.2% and Pin1 inhibitor -13.6%.
Screening COc1ccc(N2CCN(C(=O)CCS(=O)(=O)c3ccc4c(c3)NC(=O)CO4)CC2)cc1 returned ASM inhibitor 0.6%, PLK1 PBD block 23.8µM*, Tb PFK block 3.9%, TDP1 block 2.3%, VDR inhibitor -26.5% and Pin1 inhibitor -1.2%.
Cc1ccc(NC(=O)c2nc(S(=O)(=O)Cc3ccc(F)cc3)ncc2Cl)cc1C was read as TDP1 block 4.7%, VDR inhibitor -29.9% and Pin1 inhibitor inconclusive.
`CCOC(=O)c1c(NC(=S)NCC2CCCO2)sc(C)c1C` (stereo unspecified) gave ASM inhibitor -1.0%, PLK1 PBD block 11.9µM*, Tb PFK block -13.1%, TDP1 block -1.2%, VDR inhibitor 89.1µM* and Pin1 inhibitor -9.2%.
Screening N#Cc1ccccc1CN1C(=O)c2ccccc2Sc2ccc(C(=O)OCc3ccco3)cc21 returned TDP1 block 3.0%, VDR inhibitor -7.0% and Pin1 inhibitor 67.8%.
For CCN(CC)c1ccc2c(-c3ccc(S(=O)(=O)O)cc3S(=O)(=O)[O-])c3ccc(=[N+](CC)CC)cc-3oc2c1 the results were ASM inhibitor -6.3%, PLK1 PBD block 6.7µM*, Tb PFK block -2.8%, VDR inhibitor 39.8µM* and Pin1 inhibitor inconclusive.
O=[N+]([O-])c1ccc([S+](=O)([O-])N2CCN([S+](=O)([O-])c3ccc4c(c3)OCCO4)CC2)c([N+](=O)[O-])c1 was read as Pin1 inhibitor -18.9%.
Screening COc1ccc(C2C(=O)N(C3CCCCCC3)CC(=O)N2CCC2=CCCCC2)cc1 (stereo unspecified) returned TDP1 block 7.8%, VDR inhibitor 8.0% and Pin1 inhibitor -7.6%.
Screening CCOC(=O)C1CCC(CN(Cc2c(Cl)cccc2Cl)S(=O)(=O)c2ccc(F)cc2)CC1 (stereo unspecified) returned VDR inhibitor -9.5% and Pin1 inhibitor -1.7%.
For CC(=O)c1ccc(NS(=O)(=O)c2cc3c(cc2C)N(C)CCO3)cc1 the results were ASM inhibitor 0.1%, PLK1 PBD block 23.8µM*, Tb PFK block -0.3%, TDP1 block 5.1%, VDR inhibitor -16.6% and Pin1 inhibitor -4.3%.
`Cc1[nH]n(-c2ccccc2)c(=O)c1C(C[N+](=O)[O-])c1ccc(Br)cc1` (stereo unspecified) gave ASM inhibitor -2.4%, PLK1 PBD block 26.7µM*, Tb PFK block -2.8%, TDP1 block 9.3%, VDR inhibitor inconclusive and Pin1 inhibitor -11.1%.
Screening CCN(CC)CCNC(=O)c1ccc(Cl)c(S(=O)(=O)Nc2ccccc2OC)c1 returned ASM inhibitor 2.0%, PLK1 PBD block 23.8µM*, Tb PFK block -0.9%, TDP1 block 1.9%, VDR inhibitor -3.4% and Pin1 inhibitor 2.2%.
Cc1sc(NC(=O)COc2cccc(-n3cnnn3)c2)c(C#N)c1C was read as ASM inhibitor 1.0%, PLK1 PBD block -12.0%, Tb PFK block 2.2%, TDP1 block -5.3%, VDR inhibitor -4.2% and Pin1 inhibitor 64.0%.
`CCOC(=O)c1cc(OC(=O)c2ccccc2F)n(-c2ccccc2)n1` gave TDP1 block -6.3%, VDR inhibitor 2.1% and Pin1 inhibitor -2.2%.
CCN(C/C=C/C#CC(C)(C)C)Cc1cccc(OCc2cc(-c3ccsc3)cs2)c1 was read as TDP1 block 1.6% and VDR inhibitor 3.1%.
`CCn1c(=O)cc(OCC(=O)N2CCN(c3ccc(C)cc3)C(C)C2)c2ccccc21` (stereo unspecified) gave TDP1 block 5.8%, VDR inhibitor -18.3% and Pin1 inhibitor inconclusive.
Screening CCOc1ccc(C(=S)NC2CCCCC2)cc1OC returned ASM inhibitor -2.7%, PLK1 PBD block 9.47µM*, Tb PFK block -2.7%, TDP1 block 4.0%, VDR inhibitor 50.1µM* and Pin1 inhibitor 0.5%.
CCOC(=O)N1CCC(NC(=O)c2ccc3c(c2)N(Cc2ccc(F)cc2)C(=O)c2ccccc2S3=O)CC1 (stereo unspecified) was read as TDP1 block 4.6%, VDR inhibitor 1.0% and Pin1 inhibitor 4.8%.
Screening NCCOB(c1ccccc1)c1ccccc1 returned TDP1 block inconclusive and VDR inhibitor 14.1µM*.
COc1cc2nc(C3CCC3)n(NC(=O)C3CCC(OC)CC3)c(=O)c2cc1OC (stereo unspecified) was read as ASM inhibitor 1.5%, PLK1 PBD block -6.0%, Tb PFK block -1.7%, TDP1 block 0.0%, VDR inhibitor 4.8% and Pin1 inhibitor -7.4%.
CCOc1ccc(-c2nnc(-c3cccs3)o2)cc1OCC was read as ASM inhibitor -2.3%, PLK1 PBD block 18.9µM*, Tb PFK block 2.9%, TDP1 block 2.9%, VDR inhibitor -29.7% and Pin1 inhibitor 3.7%.
For Oc1ccc(COc2cccc3ccccc23)c2cccnc12 the results were Tb PFK block -4.2%.
O=C(c1ccco1)N1CCN(C(c2ccccc2)c2nnnn2Cc2cccs2)CC1 (stereo unspecified) was read as ASM inhibitor 0.0%, PLK1 PBD block -6.9%, Tb PFK block 0.2%, TDP1 block -2.0%, VDR inhibitor -10.4% and Pin1 inhibitor 0.7%.
For O=[N+]([O-])c1ccccc1S(=O)(=O)N1CCCCC1 the results were ASM inhibitor 5.2%, PLK1 PBD block 26.7µM*, Tb PFK block -6.1%, TDP1 block 1.1%, VDR inhibitor -20.0% and Pin1 inhibitor 5.8%.
CCC(C)NC(=O)c1ccc2nc(-c3ccco3)c(-c3ccco3)nc2c1 (stereo unspecified) was read as VDR inhibitor 50.1µM* and Pin1 inhibitor inconclusive.
O=C(Nc1nc(-c2ccccc2)cs1)c1cccnc1 was read as ASM inhibitor -2.7%, PLK1 PBD block -9.5%, Tb PFK block 3.6%, TDP1 block 4.9%, VDR inhibitor 4.4% and Pin1 inhibitor inconclusive.
Cc1nc(SCC(=O)Nc2cc(C(N)=O)cc(C(N)=O)c2)c2c(C)c(C)sc2n1 was read as ASM inhibitor -1.5%, PLK1 PBD block inconclusive, Tb PFK block 3.2%, TDP1 block 10µM*, VDR inhibitor -10.9% and Pin1 inhibitor 21.1%.
